# Measurements: PMC4552634, “A New Set of Chemical Starting Points with Plasmodium falciparum Transmission-Blocking Potential for Antimalarial Drug Discovery” (PLoS ONE, 2015)
# Hit rate of the full screen: of about 13,000 compounds, about 3,200 (25%) showed an effect of 50% or more. The list shows a part of the results.
# Test system: P. falciparum stage V gametocytes
# Design: BacTiter-Glo ATP luminescence viability of purified stage V gametocytes in 384-well plates, per cent inhibition versus DMSO
# Conditions: 48 h, 5 µM; inhibitor
row,SMILES,% Inhibition
1,CC(C)(C)CNCC(C)(C)c1nc(-c2ccc(Cl)c(O)c2)c(-c2ccncc2)[nH]1 [TCMDC-140549],-40.13%
2,c1ccc(CNCCn2c(-c3ccc4c(c3)CCO4)nc3c(N4CCCC4)cccc32)cc1 [TCMDC-134289],92.48%
3,O=C(Nc1ccc(Br)cc1)N(CCN1CCOCC1)CC(O)COc1ccc(Cl)c(F)c1 (stereo not shown) [TCMDC-141493],-10.57%
4,COc1cccc(C(=O)C2CC2CN(C)CCC(O)c2ccc(Cl)c(Cl)c2)c1 (stereo not shown) [TCMDC-136793],24.64%
5,NC(N)=Nc1nc(-c2ccc(N=C(N)N3CCC[C@H]3CN3CCCC3)cc2)cs1 [TCMDC-139612],25.87%
6,Cc1c2c(nn1-c1ccccc1)C(c1ccccc1)N(c1ccccc1)C2=O (stereo not drawn) [TCMDC-131674],-2.033%
7,COc1ccc(CNCc2ccsc2)cc1-c1ccc(OC)c(S(=O)(=O)NCCN2CCCC2)c1 [TCMDC-132296],104.6%
8,CCCC1(NC[C@@H](O)[C@H](Cc2ccccc2)NC(=O)c2cc(NCC)cc(N3CCCCS3(=O)=O)c2)CCCCC1 [TCMDC-135262],28.65%
9,CCCCCN1CCCC(NS(=O)(=O)c2ccc(C(=O)Nc3ccc(C(F)(F)F)cc3)cc2)C1 (stereo not shown) [TCMDC-133677],16.66%
10,CC(C)COc1ccc(Cl)cc1Cc1nc(-c2nc3ccc(CN4CCCCC4)cc3[nH]2)co1 [TCMDC-136811],-22.76%
11,COc1ccc2nccc([C@@H](O)CN3CCC(NCc4cc5ccccc5[nH]c4=O)CC3)c2c1 [TCMDC-140759],15.99%
12,CC(C)CCNC(=O)C1Cc2c([nH]c3ccc(Br)cc23)C2(CCN(Cc3ccccc3)CC2)N1 (stereo not shown) [TCMDC-141178],102.8%
13,COc1ccc(O)c(C(=O)c2cc(C#N)c(=O)n(-c3ccc(Oc4ccccc4)cc3)c2)c1 [TCMDC-123628],-33.17%
14,CNC(=O)c1cnc(Nc2ccc(N3CCN(C)CC3)c(C)c2)nc1NC [TCMDC-134162],36.76%
15,N=C(/N=C(/NCCCCCCN/C(=N\C(=N)Nc1ccc(Cl)cc1)N1CCOCC1)N1CCOCC1)Nc1ccc(Cl)cc1 [TCMDC-131813],108.7%
16,COc1cccc(C=CC(=O)NC2CCC(CN3CCC(c4c[nH]c5ccccc45)CC3)CC2)c1OC (stereo not drawn) [TCMDC-139902],78.88%
17,CCCCC(CC)NC(=O)[C@H]1CNCCN1C(=O)CCCc1ccccc1 (stereo partly drawn) [TCMDC-141269],-15.01%
18,O=C(Cn1c(CCc2cccc(F)c2F)cc(=O)c2ccccc21)N(Cc1ccc(-c2ccc(C(F)(F)F)cc2)cc1)C1CCN(CCO)CC1 [TCMDC-141226],84.4%
19,COc1c(C2CCN(CCCCNC(=O)c3ccc(-c4ccc(C(F)(F)F)cc4)c(C(=O)OC(C)C)c3)CC2)ccc2c1CCCC2 [TCMDC-138744],32.47%
20,COc1ccccc1CNCC(O)c1cc(C(F)(F)F)ccc1C(F)(F)F (stereo not drawn) [TCMDC-140376],33.11%
21,Cc1csc2nc(C(C)c3ccc(NC(=O)c4cccs4)cc3)oc(=O)c12 (stereo not drawn) [TCMDC-139034],5.722%
22,COc1cccc(NC(=O)NCCNc2ccnc(Nc3ccc(F)cc3)n2)c1 [TCMDC-133639],-6.43%
23,CCC(=O)c1cc(C(=O)NCCc2cccc(OC)c2)ccc1OC [TCMDC-140139],9.268%
24,Oc1ccc2[nH]c(-c3cccc(F)c3)nc2c1CN1CCC(O)(c2ccccc2)CC1 [TCMDC-136359],-19.77%
25,CCCC(C)c1ccc(N2C(N)=NC(N)=NC2(C)C)cc1 (stereo not shown) [TCMDC-137715],12.27%

row,SMILES,% Inhibition
1,CN(C)Cc1ccc(-c2ccc3c(Nc4ccc(Cl)cc4F)ccnc3c2)o1 [TCMDC-138389],51.2%
2,Cn1cc(C2CCN(CCCCNC(=O)c3ccc(C(=O)Nc4ccc(C#N)cc4)cc3)CC2)c2ccccc21 [TCMDC-138788],-0.3465%
3,CC(=O)Nc1ccc(CN(Cc2ccc(F)cc2)Cc2cccc(Oc3ccccc3)c2)cc1 [TCMDC-140033],-16.62%
4,CCOc1cc(C(=O)NC2CC(C)(C)NC(C)(C)C2)ccc1-c1nc2ccc(Cl)cc2[nH]1 [TCMDC-140404],39.53%
5,O=C(/C=C/c1ccc(Cl)c(Cl)c1)N1CCC(CN2CCC(c3c(Br)[nH]c4ccccc34)CC2)CC1 [TCMDC-140652],-44.15%
6,COc1ccccc1-n1ccnc1SCC(=O)Nc1cc(C(F)(F)F)ccc1Cl [TCMDC-123823],-21.34%
7,NC1CCCN(Cc2ccc(-c3cccc(-c4nc5ccc(F)cc5[nH]4)c3)cc2)C1 (stereo not drawn) [TCMDC-133840],68.96%
8,O=C(Nc1cccc(-c2cccc(-c3nc4ccc(C(F)(F)F)cc4[nH]3)c2)c1)c1cccnc1 [TCMDC-136925],-23.9%
9,Fc1ccc2[nH]c(-c3cccc(-c4ccc(CNCCN5CCNCC5)cc4)c3)nc2c1 [TCMDC-132863],90.56%
10,Clc1cccc(CNC2CCN(CC3CCCCC3)CC2)c1 [TCMDC-141659],7.676%
11,COc1cc(-c2cnc(N)c(-c3nc4ccccc4[nH]3)c2)cc(OC)c1OC [TCMDC-138793],9.298%
12,O=c1cc(NCCCNC(c2ccccc2)c2ccc(Cl)c(Cl)c2)[nH]c2ccccc12 (stereo not shown) [TCMDC-139318],54.86%
13,O=C(NCCc1cccc(F)c1)c1cc(Br)cc(N2CCN(c3ccncc3)CC2)c1 [TCMDC-135145],3.253%
14,CCCCCCCN1CC[C@@H](CCC(O)c2ccnc3ccc(OC)cc23)[C@@H](CC)C1 (stereo partly shown) [TCMDC-138954],9.095%
15,O=C(/C=C/c1ccc(Cl)c(Cl)c1)NCCCCCN1CCCN(C(=O)Nc2ccc(F)c(F)c2)CC1 [TCMDC-135750],-25.07%
16,CC(C)(C)c1ccc2nc(-c3ccc(C(=O)NC4CCN(Cc5ccccc5)CC4)s3)[nH]c2c1 [TCMDC-140514],58.98%
17,O=C(NCCN1CCCCC1)c1ccc(CNC(=O)c2ccc(O)c(-c3ccc(Cl)c(Cl)c3)c2)cc1 [TCMDC-140860],-11.08%
18,CC12CCC(CN(CC(O)Cn3c4ccccc4c4cc(I)ccc43)C1)C2(C)C (stereo not shown) [TCMDC-124075],-73.11%
19,Cn1nc(-c2ccc(NC(=O)Nc3cc(C(F)(F)F)ccc3F)cc2)c2cnc(NCCc3cnc[nH]3)nc21 [TCMDC-141621],12.4%
20,COc1ccc(CN2C(=S)N(Cc3ccccc3)C(=O)C2CC(=O)Nc2ccccc2)cc1OC (stereo not drawn) [TCMDC-123874],33.25%
21,C=CCOc1ccc(CNC2CCN(Cc3ccccc3)CC2)cc1Br [TCMDC-125268],13.93%
22,COc1cc2nc(N3CCN(C(=O)c4c(Cl)nsc4-c4ccccc4Cl)CC3)nc(N)c2cc1OC.O=C(O)C(F)(F)F [TCMDC-138186],103.1%
23,CCCN(CC1CC1)c1ncc(-c2cccc(CNCc3ccccc3O)c2)cn1 [TCMDC-133138],6.014%
24,Cc1cccc2nc(-c3ccc(-c4ccc(NC(=O)C(C)CN(C)C)cc4)s3)[nH]c12 (stereo not drawn) [TCMDC-137115],20.93%
